# Records with an inconclusive call do not appear. Active and inactive are the calls of the source. Calls follow the shape of the dose curve; as a rule, active = well fitted curve in the direction sought with a large enough effect; inconclusive = small, poorly fitted or top-dose-only effect, or another doubt; inactive = no such curve, though single readings can be large; an effect the other way counts as inactive or inconclusive.
# Key:
# [1] = qHTS Screen of the MIPE 4.0 Collection Against Ewings Sarcoma (TC71) (AID 1259253); also: nearly all actives have a fitted effect of over 40% in size; also: potency is read from the fitted curve at half-maximal effect
# Summary of the method: (§1)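 After a 4 h attachment period in RPMI/5% FBS, cells were pin-dosed with test compounds; DMSO served as negative and 9.2 uM bortezomib (final) as positive control. Luminescent CellTiter-Glo signal at 48 h defined viability.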
# [2] = qHTS Screen of the MIPE 4.0 Collection Against Ewings Sarcoma (EW8) (AID 1259255); also: nearly all actives have a fitted effect of over 35% in size; also: potency is read from the fitted curve at half-maximal effect
# Summary of the method: as §1
# [3] = Identifying Small Molecule Inhibitors of Pancreatic Cancer Stem Cells (A2780, Spheroid) (AID 1259357); details: Potency: A2780 spheroid viability;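 also: spheroids pre-formed over 14 days in stem cell medium on hydrogel; compound exposure lasted 48 h before the ATP luminescence read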
# Summary of the method: (§2)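 Adherent (2D) versus sphere (3D) formats; spheres generated 14 d in SCM beforehand. Compound transferred by pin tool after 4 h, 48 h incubation, CellTiter-Glo endpoint.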
# [4] = Identifying Small Molecule Inhibitors of Pancreatic Cancer Stem Cells (SN12C, Adherent) (AID 1259358);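 also: cell survival measured after 48 h of compound exposure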
# Summary of the method: as §2
# [5] = qHTS Screen of the MIPE 4.0 Collection Against Ewings Sarcoma (TC32) (AID 1259256); also: nearly all actives have a fitted effect of over 45% in size; also: potency is read from the fitted curve at half-maximal effect
# Summary of the method: as §1
# [6] = qHTS assay to identify small molecule inhibitors of chordoma cells - UCH-1 (AID 1259355); also: nearly all actives have a fitted effect of over 55% in size
# Summary of the method: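 800 cells/well, overnight attach; compounds pinned at 15 concs, then auranofin/camptothecin/doxorubicin/rubitecan/topotecan combo added; 48hr 37 C, 5% CO2; CellTiter-Glo, 30min RT, luminescence.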
# [7] = Identifying Small Molecule Inhibitors of Pancreatic Cancer Stem Cells (SN12C, Spheroid) (AID 1259360); details: Potency: SN12C spheroid viability; also: potency is read from the fitted curve at half-maximal effect
# Summary of the method: as §2
# [8] = Identifying Small Molecule Inhibitors of Pancreatic Cancer Stem Cells (A278, Adherent) (AID 1259361);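 also: viability read after 48 h compound exposure; nearly all actives have a fitted effect of over 35% in size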
# Summary of the method: as §2
# [9] = Identifying Small Molecule Inhibitors of Pancreatic Cancer Stem Cells (Panc1, Adherent) (AID 1259362); details: Potency: viability;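 also: compound exposure lasted 48 h before the viability read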
# Summary of the method: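 Endpoint: ATP-based luminescence, 48 h drug exposure. Bortezomib at 9.2 uM final as full-kill control; DMSO vehicle as negative control; activity normalized between vehicle and cell-free wells.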
compound,measurement,setting,value
Cc1ccc(NC(=O)c2ccc(CN3CCN(C)CC3)cc2)cc1Nc1nc(-c2cccnc2)cs1,Potency,[1],23.5 µM (active)
same,Potency,[2],23.5 µM (active)
same,Potency,[3],inactive
same,Potency,[4],inactive
COc1ccnc(CS(=O)c2nc3ccc(OC(F)F)cc3[nH]2)c1OC (centres undefined),Potency,[1],inactive
same,Potency,[2],inactive
same,Potency,[5],inactive
same,outcome,[6],inactive
CC(C)n1c(C=C[C@H](O)C[C@H](O)CC(=O)O)c(-c2ccc(F)cc2)c2ccccc21,Potency,[1],3.32 µM (active)
same,Potency,[2],9.35 µM (active)
same,Potency,[7],inactive
same,IC50 (viability decrease),[8],1.05 µM (active)
COc1ccc2c(c1)CC[C@H]1[C@@H]2CC[C@]2(C)[C@@H](NCCCCCCN3C(=O)C=CC3=O)CC[C@H]12,Potency,[1],16.6 µM (active)
same,Potency,[2],inactive
same,Potency,[7],20.9 µM (active)
same,IC50 (viability decrease),[8],20.9 µM (active)
same,Potency,[9],inactive
CC(O)=C(C#N)C(=O)Nc1ccc(C(F)(F)F)cc1,Potency,[1],18.7 µM (active)
same,Potency,[2],20.9 µM (active)
same,Potency,[4],inactive
same,Potency,[7],inactive
same,IC50 (viability decrease),[8],16.6 µM (active)
same,Potency,[9],inactive
NC1(C(=O)N[C@@H](CCO)c2ccc(Cl)cc2)CCN(c2ncnc3[nH]ccc23)CC1,Potency,[1],16.6 µM (active)
same,Potency,[5],16.6 µM (active)
CN1c2ccccc2C(=O)N2CCc3c([nH]c4ccccc34)C21 (centres undefined),Potency,[1],23.5 µM (active)
same,Potency,[5],14.8 µM (active)
CCc1cccc(CC)c1NC(=O)N1Cc2[nH]nc(NC(=O)c3ccc(N4CCN(C)CC4)cc3)c2C1,Potency,[1],4.18 µM (active)
same,Potency,[5],0.526 µM (active)
